ATXN viability: cell viability loss in ATXN counter-screen; Potency, µM (series often up to 56.7 µM), actives largely listed as cytotoxic; hit rate 0.49% among 400,000; S2 cells (HEK-293 line with an ATXN2-luciferase reporter) viability, CellTiter-Fluor protease fluorescence, 24 h; also: nearly all actives have a fitted effect of over 40% in size
ATXN2 expr inh: reduces ATXN2 reporter expression in HEK-293 cells. HEK-293 ATXN2-luciferase reporter, luminescence, 24 h. AID 1745845. hit rate 0.72% among 360,000. Potency, µM (doses to about 57 µM), inactives show top-dose activity change, negative = inhibition, actives largely listed as inhibitors; also: % is scaled to controls: 0 for no effect and ±100 for the full control effect; nearly all actives have a fitted effect of over 55% in size
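ATXN2-luciferase reporter cells (luciferase flanked by upstream and downstream ATXN2 gene portions) were treated 24 h at 37 °C with compounds at up to 57 uM. SteadyGlo luminescence gave expression; GF-AFC fluorescence gave viability.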
HepG2 tox-1: kills HepG2 cells in TGF-b inhibitor counter-screen; HepG2 CAGA-GFP viability, ATP luminescence, 18 h; Potency, µM (highest dose often 46.1 µM), for the others: at the highest dose activity change, negative = cytotoxicity, hits mostly cytotoxic; hit rate 0.76% among 410,000; AID 588856
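CellTiter-Glo luminescence gave cytotoxicity after 18 hours at 37 degrees C. The cells were HepG2 CAGA-GFP in 1% FBS DMEM, stimulated with 500 pg/mL TGF-beta after compound addition. %Activity was normalised to no-cell wells (complete cell-killing) and DMSO (no toxicity), and curves were fitted and classified.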
Apoferritin bind: candidate novel general anesthetic via apoferritin binding; AID 485281; Potency, µM (titrated, usually from 77.5 µM), without a hit: at the highest dose activity change, negative = displacement, most hits filed as inhibitors; P02791; apoferritin/1-aminoanthracene competitive binding, fluorescence; hit rate 0.074% among 350,000; also: % is scaled to controls: 0 for no effect and ±100 for the full control effect; nearly all actives have a fitted effect of over 20% in size
Target sequence (P02791 2-175 limits assumed): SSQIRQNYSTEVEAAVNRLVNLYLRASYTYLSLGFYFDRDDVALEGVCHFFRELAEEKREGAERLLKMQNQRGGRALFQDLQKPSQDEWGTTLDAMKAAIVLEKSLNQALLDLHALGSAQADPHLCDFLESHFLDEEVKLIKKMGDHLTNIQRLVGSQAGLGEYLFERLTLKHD
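Apoferritin-based anesthetic binding model; compound displacement of fluorescent 1-AMA measured as endpoint fluorescence after 10 minutes at room temperature, scaled to free-ligand and complex controls.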
TGFb inhibitor: TGF-b pathway inhibition; HepG2 CAGA-GFP TGF-b/SMAD3 reporter, GFP fluorescence, 18 h; TGF-beta stimulated, 500 pg/mL final; hit rate 1.2% among 410,000; Potency, µM (titrated, usually from 46.1 µM), for inactives: at the top dose activity, negative = inhibition, actives largely listed as inhibitors; also: % is scaled to controls: 0 for no effect and ±100 for the full control effect; nearly all actives have a fitted effect of over 65% in size
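HEPG2 CAGA-GFP cells (1000/well, DMEM with 1% FBS) were pre-incubated 2 h at 37 degrees C, given compound by pin tool, then stimulated with TGF-beta at 500 pg/mL final for 18 h before per-cell GFP fluorescence imaging.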
TGFb confirm: TGF-b pathway inhibition, cherry-pick retest; HepG2 CAGA-GFP TGF-b reporter, GFP fluorescence, 18 h; cells stimulated with TGF-beta, 500 pg/mL; shares compounds with TGFb inhibitor; hit rate 63% among 1,600; Potency, µM (top dose mostly 46.1 µM), inactives show top-dose activity, negative = inhibition, hits mostly inhibitors; also: % is scaled to controls: 0 for no effect and ±100 for the full control effect; nearly all actives have a fitted effect of over 65% in size
HepG2 tox-2: HepG2 cytotoxicity, TGF-b inhibitor counterscreen | shares compounds with TGFb inhibitor | HepG2 CAGA-GFP viability, ATP luminescence, 18 h; cells stimulated with TGF-beta, 500 pg/mL | Potency, µM (doses to about 46.1 µM), inactives show top-dose activity, negative = cytotoxicity, most hits filed as inhibitors | hit rate 27% among 1,600; also: % is scaled to controls: 0 for no effect and ±100 for the full control effect; nearly all actives have a fitted effect of over 70% in size
CCL64 TGFb inh: orthogonal confirmation of TGF-b inhibitors in CCL64 cells; shares compounds with TGFb inhibitor; Potency, µM (doses to about 46.1 µM), inactives show at the highest dose activity, negative = inhibition, actives largely listed as inhibitors; CCL64 CAGA-GFP reporter, TGF-b stimulated, GFP fluorescence, 18 h; hit rate 41% among 1,600; also: nearly all actives have a fitted effect of over 65% in size
COP TGFb inh: validation of TGF-b inhibitors in HepG2 COP promoter reporter; shares compounds with TGFb inhibitor; HepG2 COP-GFP TGF-b reporter, GFP fluorescence, 18 h; cells stimulated by added recombinant TGF-beta; Potency, µM (highest dose often 46.1 µM), for the others: at the top dose activity, negative = inhibition, usual class: inhibitors; hit rate 3% among 1,600; AID 720537; also: nearly all actives have a fitted effect of over 70% in size
* hit, by the source's call; i = inactive; ? = inconclusive; . = no result shown. This is a sample that favours compounds with a hit; in the whole collection about 2.4% have one here. Calls follow the shape of the dose curve; as a rule, active = well fitted curve in the direction sought with a large enough effect; inconclusive = small, poorly fitted or top-dose-only effect, or another doubt; inactive = no such curve, though single readings can be large; an effect the other way counts as inactive or inconclusive. Potency is read from the fitted curve at half-maximal effect.

SMILES	ATXN viability	ATXN2 expr inh	HepG2 tox-1	Apoferritin bind	TGFb inhibitor	TGFb confirm	HepG2 tox-2	CCL64 TGFb inh	COP TGFb inh
C[C@H](CSC(=O)c1ccccc1)C(=O)N1C[C@@H](Sc2ccccc2)C[C@H]1C(=O)O	i	.	.	.	.	.	.	.	.
Cn1sc(=O)n(Cc2ccccc2)c1=O	.	.	.	-14%	.	.	.	.	.
CN(N=O)c1ccc(/C=C/c2ccnc3ccccc23)cc1	.	.	-29%	.	-5%	.	.	.	.
O=C(N/N=C\c1ccc(Cl)s1)c1ccc(Cn2cccn2)o1	i	-10%	0%	-6%	0%	.	.	.	.
CCn1c(=S)[nH]c2c(=O)n(C)c(=O)n(C)c21	i	17%	0%	.	-3%	.	.	.	.
CCOc1ccc(-c2nc(SCC(=O)Nc3ccc4c(c3)OCO4)c(-c3ccc(F)cc3)[nH]2)cc1	i	3%	-28%	-15%	-13%	.	.	.	.
Cc1nc2cc(-c3cccc(F)c3)nn2c(C)c1CCC(=O)NC(C)c1ccc2c(c1)OCCO2 (stereo not given)	i	?	-18%	-12%	?	?	-29%	29µM*	11%
Cc1[nH]n(-c2ccccc2)c(=S)c1C=NCCCN=Cc1c(C)[nH]n(-c2ccccc2)c1=S	?	?	-40%	0%	0.56µM*	-4%	-3%	-18%	8%
O=C(Nc1ccc(Cl)cc1Cl)[C@@H]1CC=C[C@@H]2CCN(C3CCCCC3)C(=O)[C@@H]21	.	.	-8%	.	-6%	.	.	.	.
O=C(Nc1cccc(C(F)(F)F)c1)C(SCCO)c1ccccc1 (stereo not given)	i	4%	-4%	-6%	-15%	.	.	.	.
O=C(CCNc1ccc(Br)cc1)c1cccc([N+](=O)[O-])c1	i	1%	13%	-21%	13µM*	18µM*	-15%	-6%	15%
Cc1ccc(NC(=O)CSCC(=O)O)cc1	i	.	1%	-4%	-2%	.	.	.	.
COc1ccc(C[C@@H]2OC3(C=CC(=O)C=C3)O[C@H]2Cc2ccc(OC)cc2)cc1	.	?	11µM*	.	2.8µM*	2.3µM*	2.6µM*	0.82µM*	?
C=C1C=C(C)n2ncc(C(=O)Nc3cccc4cnccc34)c2N1	.	.	-3%	.	19%	.	.	.	.
CCc1nc(Nc2ccncc2)c2oc3ccccc3c2n1	?	?	-14%	-21%	?	12µM*	?	?	22%
Cc1ccc(NC(=O)c2nc[nH]c2C(=O)N[C@H](C)c2ccccc2)cc1	?	?	-64%	.	?	.	.	.	.
Cc1ccc(C)c(NC(=O)Nc2cc3c(cc2N2CCCCC2)n(C)c(=O)n3C)c1	.	.	-63%	-10%	?	.	.	.	.
